Screen size: about 2,000 compounds; about 100 (5%) were called active. Cut-off read from the data, not from the text of the source: active = z-score above about 2; inactive = the rest. The full list was thinned out, with actives kept by preference.
Assay: modulators of mitochondrial supercomplex assembly, cell-based, luminescence, Hoechst nuclei count (AID 1645838);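 note: control cybrid cells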;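 for z-score: higher means more mitochondrial supercomplex formation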
Conditions: Cells, luminescence/Hoechst cell count ratio, supercomplex reporter; for z-score: stronger effect = higher value; for cell count: measured here: cell number, Hoechst nuclei count
[1] = library stock concentration (final well concentration not given) 80 uM
[2] = library stock concentration (final well concentration not given) 400 uM
[3] = library stock concentration (final well concentration not given) 2 mM
[4] = library stock concentration (final well concentration not given) 10 mM
[5] = library stock concentration (final well concentration not given) 46 uM
[6] = library stock concentration (final well concentration not given) 278 uM
[7] = library stock concentration (final well concentration not given) 1.67 mM

CC(O)C(O)C1CNc2nc(N)[nH]c(=O)c2N1 (stereo not drawn)
outcome (library stock 10 mM): inactive; censored for cell count | z-score [1]: -0.395 (inactive) | z-score [2]: -0.667 (inactive) | z-score [3]: -0.491 (inactive) | cell count [1]: 5380 | cell count [2]: 5520 | cell count [3]: 4750

C#C[C@]1(O)CC[C@@H]2[C@@H]3CCc4cc(O)ccc4[C@@H]3CC[C@@]21C
z-score [1]: -0.386 (inactive) | z-score [2]: -0.396 (inactive) | z-score [3]: -0.217 (inactive) | z-score [4]: -0.397 (inactive) | cell count [1]: 5910 | cell count [2]: 5660 | cell count [3]: 5810 | cell count [4]: 5370

C[C@H](CCCO)[C@H]1CC[C@H]2[C@@H]3[C@H](O)C[C@H]4C[C@H](O)CC[C@]4(C)[C@H]3C[C@H](O)[C@]12C
z-score: -0.0135 (inactive) | cell count: 5570

O=C(Nc1cccc(Br)c1)c1cccc(S(=O)(=O)N2CCCCCC2)c1
z-score [5]: -0.0641 (inactive) | z-score [6]: 0.273 (inactive) | z-score [7]: 0.0446 (inactive) | z-score [4]: -0.0353 (inactive) | cell count [5]: 6460 | cell count [6]: 6210 | cell count [7]: 6270 | cell count [4]: 5890

CC(=NNC(=O)c1cccc(S(=O)(=O)N2CCOCC2)c1)c1cc(Cl)ccc1O
outcome (library stock 278 µM): inactive; censored for cell count | z-score [5]: -0.349 (inactive) | z-score [7]: 3.11 (active) | z-score [4]: 3.02 (active) | cell count [5]: 7290 | cell count [7]: 2520 | cell count [4]: 1770

O=C(O)c1cccc(S(=O)(=O)N2CCc3ccccc3C2)c1
z-score [1]: -0.371 (inactive) | z-score [2]: 0.24 (inactive) | z-score [3]: -0.13 (inactive) | z-score [4]: 0.0481 (inactive) | cell count [1]: 5540 | cell count [2]: 4830 | cell count [3]: 5230 | cell count [4]: 4980

O=C(O)CCCCCC[C@@H]1[C@@H](CC[C@@H](O)CCc2cccc(C(F)(F)F)c2)[C@H](O)C[C@@H]1O
z-score: -0.0245 (inactive) | cell count: 4710

COc1ccc(-c2nc3cc(F)ccc3s2)cc1OC
z-score: -0.706 (inactive) | cell count: 5090

O=C(/C=C/c1cccc(C(=O)NO)c1)NO
z-score: 3.39 (active) | cell count: 4470

O=C(O)/C=C/c1ccc(O)c(O)c1
z-score: -0.483 (inactive) | cell count: 5860

COc1ccc(/C=C/C(=O)Nc2c(O)cccc2C(=O)O)cc1OC
z-score: -0.476 (inactive) | cell count: 5390

CCCCCCCCCC(=O)N[C@@H](CN1CCOCC1)[C@@H](O)c1ccccc1
z-score: 0.0636 (inactive) | cell count: 5620

COC1C[C@@H]2CCC(C)[C@@](O)(O2)C(=O)C(=O)N2CCCC[C@@H]2C(=O)O[C@@H](C(C)CC2CCC(n3cnnn3)C(OC)C2)CC(=O)C(C)C=C(C)C(O)C(OC)C(=O)C(C)CC(C)C=CC=CC=C1C (stereo partly drawn)
z-score [1]: 0.366 (inactive) | z-score [2]: 0.334 (inactive) | z-score [3]: 0.739 (inactive) | z-score [4]: 1.14 (inactive) | cell count [1]: 4410 | cell count [2]: 4360 | cell count [3]: 4240 | cell count [4]: 3590

COC1CC2CCC(C)C(O)(O2)C(=O)C(=O)N2CCCCC2C(=O)OC(C(C)CC2CCC(O)C(OC)C2)CC(=O)C(C)C=C(C)C(O)C(OC)C(=O)C(C)CC(C)C=CC=CC=C1C (stereo not drawn)
z-score [1]: 0.756 (inactive) | z-score [2]: 0.731 (inactive) | z-score [3]: 1.2 (inactive) | z-score [4]: 1.21 (inactive) | cell count [1]: 2980 | cell count [2]: 3130 | cell count [3]: 2660 | cell count [4]: 2720

CO[C@H]1C[C@@H]2CC[C@@H](C)[C@@](O)(O2)C(=O)C(=O)N2CCCC[C@H]2C(=O)O[C@H]([C@@H](C)C[C@@H]2CC[C@@H](O)[C@H](OC)C2)CC(=O)[C@H](C)/C=C(\C)[C@@H](O)[C@@H](OC)C(=O)[C@H](C)C[C@H](C)/C=C/C=C/C=C/1C
z-score: 2.24 (active) | cell count: 4010

Cc1ccc(C(=O)Nc2ccc(Oc3cc4cnn(C)c4cc3-c3cn[nH]c3)c(F)c2)c(=O)n1-c1ccc(F)cc1
z-score [5]: -0.888 (inactive) | z-score [6]: -0.95 (inactive) | z-score [7]: -1.73 (inactive) | z-score [4]: -2.48 (inactive) | cell count [5]: 7640 | cell count [6]: 6950 | cell count [7]: 7070 | cell count [4]: 6390

CC/C=C\C/C=C\C/C=C\C/C=C\C/C=C\CCCC(=O)O[C@H](COCCCCCCCCCCCCCCCC)COP(=O)([O-])OCC[N+](C)(C)C
z-score: -1.23 (inactive) | cell count: 5300

CCCCC[C@H](O)/C=C/[C@@H]1[C@@H](C/C=C\CCCC(=O)NC(CO)CO)[C@@H](O)C[C@H]1O
z-score: -0.166 (inactive) | cell count: 5460

Cn1cc(CNCC2CCN(c3ncc(C(=O)NO)cn3)CC2)c2ccccc21
outcome (library stock 400 µM): inactive; censored for cell count | outcome (library stock 2 mM): inactive; censored for cell count | outcome (library stock 10 mM): inactive; censored for cell count | z-score [1]: 10.5 (active) | cell count [1]: 1710

CN1CCc2c(c3ccccc3n2Cc2ccc(C(=O)NO)cc2)C1
z-score [5]: -0.165 (inactive) | z-score [6]: -0.118 (inactive) | z-score [7]: -0.0772 (inactive) | z-score [4]: 0.0302 (inactive) | cell count [5]: 5170 | cell count [6]: 5040 | cell count [7]: 4790 | cell count [4]: 4770

COc1cc(C(=O)NS(=O)(=O)c2ccccc2C)ccc1Cc1cn(C)c2ccc(NC(=O)OC3CCCC3)cc12
z-score: -0.169 (inactive) | z-score [1]: -0.186 (inactive) | z-score [2]: 0.251 (inactive) | z-score [3]: -0.394 (inactive) | z-score [4]: 0.0319 (inactive) | cell count: 4650 | cell count [1]: 5870 | cell count [2]: 5520 | cell count [3]: 5910 | cell count [4]: 4990

Nc1nc(OC(c2ccc(-c3cccc(F)c3)cc2)C(F)(F)F)cc(-c2ccc(CC(N)C(=O)O)cc2)n1 (stereo not drawn)
z-score [1]: -0.00893 (inactive) | z-score [2]: -0.406 (inactive) | z-score [3]: -0.0477 (inactive) | z-score [4]: -0.333 (inactive) | cell count [1]: 4780 | cell count [2]: 5340 | cell count [3]: 4660 | cell count [4]: 4880
